From the supplement of paper PMC7156485
± gives the standard deviation of the averaged measurements.

What follows are compounds tested on HCC1569 (assay: cell number relative to DMSO (% of DMSO); higher = more cells (less growth inhibition / toxicity)). Conditions: concentration: 10 µM; 24 h.
Method in brief: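 H1.0 nuclear intensity or cell number is stated as percent of the plate control, based on the median of replicates, and HCC1569 values were smoothed for positional effects. These came from HCC1569 and TDF cells treated with compounds at 10 µM for 24 h at 37 °C in triplicate, then fixed in 3.7% formaldehyde and stained with a rabbit anti-H1.0 antibody, an AlexaFluor 647 secondary and DAPI.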
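Also: TDF denotes transformed human dermal fibroblasts of mesenchymal origin.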

Structure (SMILES)	cell number
COc1ccc2cc(OCC3(C(=O)O)CN(C(=O)c4ccc(F)cc4)C3)ccc2c1	105
CN1CCCC1c1cccnc1.Cc1ccc(C(=O)OC(C(=O)O)C(OC(=O)c2ccc(C)cc2)C(=O)O)cc1 (stereo not drawn) [(+)-Nicotine (+)-di-p-toluoyl tartrate]	102
CCCC(=O)NCCc1c2n(c3ccc(OC)cc13)Cc1ccccc1-2	92.4
Nc1nc(Cl)nc2c1ncn2C1OC(CO)C(O)C1F (configuration not stated) [Clofarabine]	90.6
Clc1ccc(CCC(Cn2ccnc2)Sc2c(Cl)cccc2Cl)cc1.O=[N+]([O-])O (configuration not stated) [Butoconazole nitrate]	98.1
Cl.O=C(O)C1=CCNCC1 [Isoguvacine hydrochloride]	106
CC(=O)NC1C(N=C(N)N)C=C(C(=O)O)OC1C(O)C(O)CO (configuration not stated)	102
CC1CC2C3CCC4=CC(=O)C=CC4(C)C3(F)C(O)CC2(C)C1(O)C(=O)CO (configuration not stated) [Betamethasone]	97.2
COc1cc(-c2oc3cc(O)cc(O)c3c(=O)c2OC2OC(CO)C(O)C(O)C2O)ccc1O (configuration not stated) [Isorhamnetine-3-glucoside]	102
O=c1cc(-c2ccc(O)cc2)oc2cc(O)cc(O)c12 [Apigenin]	93.5 ± 3
NC(=O)N1C(=O)/C(=C(\O)c2cccs2)c2cc(Cl)ccc21	101
COC1CC2CCC(C)C(O)(O2)C(=O)C(=O)N2CCCCC2C(=O)OC(C(C)CC2CCC(O)C(OC)C2)CC(=O)C(C)C=C(C)C(O)C(OC)C(=O)C(C)CC(C)C=CC=CC=C1C (configuration not stated) [Rapamycin]	96.2 ± 5.5
